VLA-4 inh: inhibition in a human VLA-4 binding assay; P13612; VLA-4 expressing cells, ligand binding flow cytometry; AID 2557; inhibition, % (about 7 µM as worked out from the volumes in the protocol); 0.2% of 330,000 active
Pemphigus Ab inh: inhibitors of pemphigus antibody binding to human desmoglein-3; 0.48% of 310,000 active; binding (percent of control), % at 10 µM; P32926; DSG3-coupled beads, scFv-anti-DSG3-GFP binding, flow cytometry; hits give low values;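 active = binding more than 3 SD below its plate's average and above zero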;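 note: hits lower antibody fragment binding to DSG3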
PKD1 inh: PKD1 (human) kinase inhibition; Q15139; PKD1 kinase fluorescence polarization assay; inhibition, % (no concentration beside the values); 0.056% of 200,000 active; AID 797
LANA-H2B inh: blocks KSHV LANA binding to histone H2A/H2B | inhibition, % (concentration not given with the values) | Q9QR71 | cell-free LANA-H2A/H2B peptide, fluorescence polarization | 0.6% of 320,000 active; in the data active = inhibition mostly above about 10%, no sharp cut-off; inactive = mostly below about 6.7%
Target sequence (Q9QR71 whole entry, looked up): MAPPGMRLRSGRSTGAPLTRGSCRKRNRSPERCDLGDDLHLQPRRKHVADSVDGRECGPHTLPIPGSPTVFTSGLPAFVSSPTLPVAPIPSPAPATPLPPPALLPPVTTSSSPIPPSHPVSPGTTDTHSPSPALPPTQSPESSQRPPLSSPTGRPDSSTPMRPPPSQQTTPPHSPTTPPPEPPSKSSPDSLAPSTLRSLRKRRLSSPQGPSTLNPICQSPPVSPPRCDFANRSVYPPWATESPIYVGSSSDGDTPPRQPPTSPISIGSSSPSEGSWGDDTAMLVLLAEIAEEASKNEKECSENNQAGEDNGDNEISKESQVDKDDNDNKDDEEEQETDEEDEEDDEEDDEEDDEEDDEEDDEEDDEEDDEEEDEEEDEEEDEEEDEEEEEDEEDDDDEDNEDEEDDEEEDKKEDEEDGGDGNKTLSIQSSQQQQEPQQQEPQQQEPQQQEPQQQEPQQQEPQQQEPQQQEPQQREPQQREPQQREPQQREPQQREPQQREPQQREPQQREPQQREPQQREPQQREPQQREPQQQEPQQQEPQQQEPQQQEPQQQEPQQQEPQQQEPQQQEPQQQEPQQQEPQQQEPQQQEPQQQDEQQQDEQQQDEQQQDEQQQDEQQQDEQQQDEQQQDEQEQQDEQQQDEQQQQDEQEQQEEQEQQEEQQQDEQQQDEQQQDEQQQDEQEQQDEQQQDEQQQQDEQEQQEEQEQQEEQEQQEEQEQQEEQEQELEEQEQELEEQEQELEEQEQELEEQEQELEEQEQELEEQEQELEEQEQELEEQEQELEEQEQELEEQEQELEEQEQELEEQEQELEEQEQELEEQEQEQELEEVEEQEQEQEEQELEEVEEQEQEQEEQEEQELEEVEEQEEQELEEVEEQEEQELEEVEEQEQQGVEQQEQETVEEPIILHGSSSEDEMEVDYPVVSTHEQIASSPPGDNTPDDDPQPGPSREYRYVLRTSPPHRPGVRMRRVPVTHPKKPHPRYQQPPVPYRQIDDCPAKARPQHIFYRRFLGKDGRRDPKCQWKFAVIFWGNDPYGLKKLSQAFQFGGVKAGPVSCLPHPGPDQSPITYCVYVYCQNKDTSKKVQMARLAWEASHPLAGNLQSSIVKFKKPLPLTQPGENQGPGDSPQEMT
GRK2 inh: blocks RNA aptamer binding to human GRK2 | P25098 | bead flow cytometry, FAM-aptamer displacement from GRK2 | inhibition of aptamer binding, % at 10 µM | 0.59% of 330,000 active;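 active = inhibition of aptamer binding above 40%, roughly 3 SD of noise, on plates passing a quality check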;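 note: median bead fluorescence of bound FAM aptamer so fluorescent compounds give negative values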
HDAC3 inh: blocks human histone deacetylase 3. O15379. recombinant HDAC3, fluorogenic peptide/trypsin coupled, fluorescence. inhibition, % at 8.3 µM. 0.15% of 320,000 active. AID 2718; in the data active = inhibition above about 26%, passing the limit was not always enough
GRK2 CP1: confirmation of human GRK2 inhibitors displacing RNA aptamer | shares compounds with GRK2 inh | bead-bound GRK2, FAM-aptamer displacement, flow cytometry | aptamer displacement, % at 10 µM | 4% of 2,000 active | AID 504451;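 active = aptamer displacement above 40%, near three times the noise of non-fluorescent compounds, on plates passing quality checks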;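 note: negative values mostly reflect intrinsic compound fluorescence rather than true enhancement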
Aptamer quench 1: counter-screen for GRK2 aptamer inhibitors: fluorescent aptamer quenchers | 110 tested, under 10 active | Fluorescent RNA aptamer beads, quenching, flow cytometry; hits give high values | shares compounds with GRK2 inh | fluorescence change (kMESF span), kMESF (no concentration beside the values);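 active = compounds whose bead fluorescence drops by more than 37 kMESF across the dose range, marking them as dye quenchers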
FAM quench CP1: counter-screen for GRK2 aptamer inhibitors: fluorescent aptamer quenchers | Carboxyfluorescein RNA aptamer on beads, flow cytometry quenching; hits give low values | shares compounds with GRK2 inh | 2,000 tested, under 10 active | fluorescence response (% of DMSO), % at 10 µM;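 active = compounds that quench the bead-bound fluorescent RNA probe, cutting fluorescence to under half of the solvent control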;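 note: counterscreen run without GRK2 so only probe quenching by compound is measured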
GRK2 CP2: confirmation of human GRK2 inhibitors binding RNA aptamer site; bead-bound GRK2, FAM-aptamer displacement, flow cytometry; AID 504782; inhibition of aptamer binding, % at 10 µM; shares compounds with GRK2 inh; 360 tested, under 10 active;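 active = inhibition of aptamer binding above 40%, about triple the noise seen with nonglowing compounds, on plates passing quality control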;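 note: negative values mostly come from compounds that fluoresce themselves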
FAM quench CP2: aptamer fluorescence quenching in GRK2 counter-screen. 360 tested, under 10 active. fluorescence response vs DMSO, % at 10 µM. carboxyfluorescein RNA aptamer beads, flow cytometry quenching; hits give low values. shares compounds with GRK2 inh;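 active = response vs DMSO under 50%, meaning signal dropped by over half, treated as fluorescence quencher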;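 note: labelled aptamer on streptavidin beads without GRK2 as a quench counter-screen; 100% = bead fluorescence of DMSO wells and lower means quenching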
* hit, by the source's call. In the library only some 1.8% were active in any assay of this set; here they are far more common. Cut-off read from the data, not from the text of the source, unless noted: active = inhibition above about 50%; inactive = the rest.

For CN(CC(=O)NCCc1ccc(S(N)(=O)=O)cc1)S(=O)(=O)c1ccc(Br)s1 the results were VLA-4 inh -4.8, Pemphigus Ab inh inconclusive, LANA-H2B inh -2.4, GRK2 inh 90.0*, HDAC3 inh 10.1, GRK2 CP1 1.9 and FAM quench CP1 97.9.
Screening COC(=O)c1cccc(C23CC4(C2)[C@H](CN(CC2CCCCC2)[C@@H]4c2ccccc2)C3c2ccccc2)c1 (stereo partly specified) returned VLA-4 inh 9.4, Pemphigus Ab inh 96.4, LANA-H2B inh -5.6, GRK2 inh 85.0*, HDAC3 inh 1.0, GRK2 CP1 -7.9 and FAM quench CP1 100.3.
Screening COc1ccccc1N1CCN(CCCn2c(=S)[nH]c3ccccc3c2=O)CC1 returned VLA-4 inh 1.9, Pemphigus Ab inh 109.5, LANA-H2B inh 3.6, GRK2 inh 0.0 and HDAC3 inh 13.0.
`O=c1c(=O)n(CCO)n(CCO)c(=O)n1CCO` gave Pemphigus Ab inh 95.9.
`COc1ccc(NC(=O)C(c2cc3c(cc2[N+](=O)[O-])OCO3)N(C)c2ccccc2)cc1` (stereo unspecified) gave VLA-4 inh -0.5, Pemphigus Ab inh 99.2, PKD1 inh -19.5, LANA-H2B inh 1.7, GRK2 inh 0.0 and HDAC3 inh -1.2.
For COc1cccc(-c2sc3ccc(OC)cc3c2-c2ccc(C(N)=O)cc2)c1 the results were VLA-4 inh 26.4, Pemphigus Ab inh 93.5, LANA-H2B inh -4.2, GRK2 inh 0.0 and HDAC3 inh -3.4.
`O=C(Nc1ccc(S(=O)(=O)NCc2ccco2)cc1)c1ccncc1` gave VLA-4 inh -2.9, Pemphigus Ab inh 103.5, PKD1 inh -5.7, LANA-H2B inh 1.1, GRK2 inh 2.0 and HDAC3 inh 6.1.
CCCN(C(=O)CCNC(=O)c1ccc(Cl)cc1)c1c(N)n(Cc2ccccc2)c(=O)[nH]c1=O was read as VLA-4 inh 11.1, LANA-H2B inh 2.8, GRK2 inh 2.0 and HDAC3 inh -1.7.
O/C(=C\Sc1nnc(Cc2ccccc2)o1)c1ccc(F)cc1 was read as VLA-4 inh -0.5, Pemphigus Ab inh 101.8, PKD1 inh 3.5, LANA-H2B inh 0.5, GRK2 inh 49.0*, HDAC3 inh -2.2 and FAM quench CP1 94.1.
NS(=O)(=O)c1ccc(NC(=O)CN2CCN(Cc3ccccc3)CC2)cc1 was read as VLA-4 inh -13.0, Pemphigus Ab inh 98.7, PKD1 inh -1.9, LANA-H2B inh 2.1, GRK2 inh 2.0 and HDAC3 inh 9.5.
Nc1c(C2CCCCC2)c(=O)on1C(=O)c1ccccc1 was read as Pemphigus Ab inh 91.3.
For O=C(NCCCSc1ccccc1)c1cc(Cl)ccc1O the results were VLA-4 inh -14.5, Pemphigus Ab inh 111.5, LANA-H2B inh 12.9, GRK2 inh 0.0 and HDAC3 inh -10.6.
Screening CCN(C(=O)Cn1c(=O)oc2ccccc21)c1cccc(C)c1 returned VLA-4 inh 6.6, Pemphigus Ab inh 116.5, LANA-H2B inh -0.8, GRK2 inh 1.0 and HDAC3 inh 5.7.
For O=C(Nc1ccc(C(=O)O)cc1)Nc1ccc([N+](=O)[O-])cc1 the results were VLA-4 inh 16.2, Pemphigus Ab inh 98.2, LANA-H2B inh -3.2, GRK2 inh 1.0 and HDAC3 inh 6.8.
For Fc1ccc(CNc2cnccn2)cc1 the results were VLA-4 inh 14.3, Pemphigus Ab inh 94.9, PKD1 inh 0.3, LANA-H2B inh 3.0, GRK2 inh 64.0*, HDAC3 inh -3.9, GRK2 CP1 -1.0 and FAM quench CP1 99.5.
`CCN(CC)c1ccc(NC(=O)c2nc3nc(C)cc(C(F)F)n3n2)cc1` gave VLA-4 inh 5.3, Pemphigus Ab inh 98.7, PKD1 inh -1.2, LANA-H2B inh -7.4, GRK2 inh 48.0*, GRK2 CP1 -0.1 and FAM quench CP1 93.0.
Screening O=C(COC(=O)CNC(=O)c1ccc([N+](=O)[O-])o1)Nc1ncc(Cl)cc1Cl returned VLA-4 inh 3.0, Pemphigus Ab inh 94.4, LANA-H2B inh 5.7, GRK2 inh 55.0*, HDAC3 inh 2.1, GRK2 CP1 -0.6 and FAM quench CP1 99.1.
`CCN(CCCNC(=O)C1CCC(=O)N1Cc1ccc(C)cc1)c1cccc(C)c1` (stereo unspecified) gave VLA-4 inh 6.0, Pemphigus Ab inh 107.4, PKD1 inh -2.6, LANA-H2B inh -0.3, GRK2 inh 0.0 and HDAC3 inh inconclusive.
For CCC(CC)C(=O)Nc1ccc(C(=O)c2ccccc2)cc1 the results were VLA-4 inh 11.7, Pemphigus Ab inh 82.6, PKD1 inh 0.9, LANA-H2B inh -3.0, GRK2 inh 61.0*, HDAC3 inh 0.9, GRK2 CP2 3.2 and FAM quench CP2 101.0.
For O=S1(=O)CCOCCN1Cc1ccc(Cl)cc1Cl the results were VLA-4 inh 2.7, LANA-H2B inh -1.5, GRK2 inh 6.0 and HDAC3 inh -1.2.
CC(C)Oc1ccc(C(=O)NCc2ccco2)cc1 was read as VLA-4 inh 8.2, Pemphigus Ab inh 97.5, PKD1 inh -9.5, LANA-H2B inh -3.3, GRK2 inh 0.0 and HDAC3 inh 2.0.
Screening O=c1c(=Nc2ccccc2O)c(=O)c2ccccc12 returned VLA-4 inh 4.3, Pemphigus Ab inh 99.0, PKD1 inh -4.1, LANA-H2B inh -4.0, GRK2 inh 70.0*, HDAC3 inh 9.4, GRK2 CP1 2.0 and FAM quench CP1 97.9.

Bioassay records deposited in PubChem by several laboratories.
